Assay results published in PubChem BioAssay (Tox21).
Several values for one entry are separate records, joined by “and”; a condition that tells them apart may be missing. Equal values may be shown once. Results filed as inconclusive are left out. Where a structure was tested more than once in an assay, its records may differ in their call. Activity calls are given as the source filed them. Unless noted, calls follow the shape of the dose curve; as a rule, active = well fitted curve in the direction sought with a large enough effect in the repeat runs; inconclusive = weak or mixed curves; inactive = no such curve, though single readings can be large; an effect the other way counts as inactive or inconclusive.

Columns and labels:
[1] = A CellTox Green Cytotoxicity Assay to monitor cytotoxicity in HEK293 cells - 32 hour (AID 1224881); also: nearly all actives have a fitted effect of over 40% in size; also: potency is read from the fitted curve at half-maximal effect
How it was run: (§1)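 Fluorescence intensity, read at 0, 8, 16, 24, 32 and 40 h of compound treatment, reflected dye binding to DNA of dead HEK293 cells; compounds (23 nL, DMSO) were added 5 h after plating cells with reagent.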

[2] = A CellTox Green Cytotoxicity Assay to monitor cytotoxicity in HepG2 cells - 0 hour (AID 1224882); also: nearly all actives have a fitted effect of over 35% in size
How it was run: (§2)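 Using 1536-well format, dye-containing HepG2 suspension was seeded, allowed 5 h at 37 C/5% CO2, dosed by pintool with compounds, positive and negative controls, and imaged for fluorescence across 40 h.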

[3] = A CellTox Green Cytotoxicity Assay to monitor cytotoxicity in HepG2 cells - 32 hour (AID 1224883); also: nearly all actives have a fitted effect of over 50% in size; also: potency is read from the fitted curve at half-maximal effect
How it was run: as §2

[4] = A CellTox Green Cytotoxicity Assay to monitor cytotoxicity in HEK293 cells - 8 hour (AID 1224884); also: nearly all actives have a fitted effect of over 35% in size; also: potency is read from the fitted curve at half-maximal effect
How it was run: as §1

[5] = qHTS RealTime-Glo MT Cell Viability Assay in HepG2 cells - 16 hour (AID 1224885); also: nearly all actives have a fitted effect of over 50% in size
How it was run: (§3)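 Cells + NanoLuc/prosubstrate dispensed (600 cells/well) → 5 h at 37 C/5% CO2 → compounds in DMSO transferred → 40 h incubation at 37 C, luminescence read at 0, 8, 16, 24, 32, 40 h.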

[6] = qHTS RealTime-Glo MT Cell Viability Assay in HEK293 cells - 24 hour (AID 1224886); also: top concentration of the series differs between compounds; nearly all actives have a fitted effect of over 50% in size
How it was run: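 Tox21 10K qHTS, HEK293, 600 cells/well, RealTime-Glo reagent co-dispensed with cells; 5 h preincubation, compound by pintool, 37 C, luminescence at 0–40 h.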

[7] = A CellTox Green Cytotoxicity Assay to monitor cytotoxicity in HEK293 cells - 16 hour (AID 1224888); also: nearly all actives have a fitted effect of over 35% in size
How it was run: as §1

[8] = qHTS RealTime-Glo MT Cell Viability Assay in HepG2 cells - 0 hour (AID 1224889); also: nearly all actives have a fitted effect of over 50% in size
How it was run: as §3

[9] = A CellTox Green Cytotoxicity Assay to monitor cytotoxicity in HepG2 cells - 8 hour (AID 1224890); also: nearly all actives have a fitted effect of over 45% in size; also: potency is read from the fitted curve at half-maximal effect
How it was run: as §2

[10] = qHTS assay to identify small molecule antagonists of the estrogen receptor alpha (ER-alpha) signaling pathway using the BG1 cell line in the presence of 0.1 nM 17-beta-estradiol - cell viability counter screen (AID 1259241); also: nearly all actives have a fitted effect of over 40% in size
How it was run: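 Following 5 days in phenol red-free medium with charcoal-stripped serum, VM7Luc4E2 cells received test compounds alongside 0.1 nM 17beta-estradiol (final) at 37C for 22 hr. Live cells were then quantified via protease-substrate fluorescence.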

[11] = qHTS assay to identify small molecule antagonists of the androgen receptor (AR) signaling pathway using the MDA cell line in the presence of 0.5 nM R1881 - cell viability counter screen (AID 1259242); also: nearly all actives have a fitted effect of over 45% in size
How it was run: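 Viability of MDA-kb2 cells was multiplexed with the luciferase AR readout; after 16 hr with compounds and R1881 at 0.5 nM final, CellTiter-Fluor fluorescence was recorded.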

[12] = qHTS assay to identify small molecule HDAC inhibitors (AID 1259364);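 also: wild-type HCT-116 cells with endogenous class I/II HDAC activity; top concentration of the series differs between compounds; nearly all actives have a fitted effect of over 45% in size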
How it was run: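 Read-out: luminescence of HDAC-Glo I/II reagent, 30 min RT, reflecting class I/II deacetylase activity in whole HCT-116 cells pre-exposed 2 h to DMSO-dissolved compounds.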

[13] = qHTS assay to identify small molecule HDAC inhibitors - cell viability counter screen (AID 1259365)
How it was run: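 HCT-116 wild-type, overnight attachment; 2hr drug exposure, 37C; CellTiter-Glo luminescent ATP readout after 30min RT.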

[14] = qHTS assay to identify small molecule agonists of the sonic hedgehog signaling (Shh) pathway - cell viability counter screen (AID 1259366); also: nearly all actives have a fitted effect of over 50% in size
How it was run: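 Compounds in DMSO were pin-transferred onto 3T3 Gli1-Luc cells that had settled 4hr; plates then stood 24hr at 37C and 5% CO2. One hour before the end, CellTiter-Fluor was added and fluorescence recorded.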

[15] = qHTS assay to identify small molecule antagonists of the sonic hedgehog signaling (Shh) pathway - cell viability counter screen (AID 1259367); also: nearly all actives have a fitted effect of over 55% in size
How it was run: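 Seed 3T3 Gli1-Luc cells at 2,000 per well; incubate 4 hr; add compound in DMSO, then conditioned medium; incubate at 37C with 5% CO2; add CellTiter-Fluor after 23 hr; read fluorescence 1 hr later.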

[16] = qHTS assay to identify small molecule agonists of the sonic hedgehog signaling (Shh) pathway (AID 1259368; calls by dose curve;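 also: NIH/3T3-derived 3T3Gli1-Luc cells carrying a stable Gli1-driven firefly luciferase reporter; series mostly up to about 92 µM; nearly all actives have a fitted effect of over 15% in size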)
How it was run: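 A Gli1 transcriptional response element controlled firefly luciferase in 3T3Gli1-Luc cells. Compounds and a positive control were added 4 hr after plating, and cells were incubated a further 24 hr at 37 C before luminescence detection.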

[17] = qHTS assay to identify small molecule phospholipidosis (PLD) inducers (AID 1259344; active = well fitted curve in the direction sought with a large enough effect; an effect the other way counts as inactive or inconclusive)
How it was run: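 Quantitative HTS in HepG2: compound plus LipidTOX Red dye for 24 h, paraformaldehyde fixation with Hoechst 33342, widefield high-content imaging; amiodarone as positive and DMSO as negative control.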

[18] = target: Estrogen receptor (Homo sapiens) (UniProt P03372); experiment: qHTS assay to identify small molecule antagonists of the estrogen receptor alpha (ER-alpha) signaling pathway using the BG1 cell line in the presence of 0.1 nM 17-beta-estradiol (AID 1259244); also: nearly all actives have a fitted effect of over 50% in size
Sequence of Estrogen receptor (Homo sapiens) (P03372 whole entry, looked up): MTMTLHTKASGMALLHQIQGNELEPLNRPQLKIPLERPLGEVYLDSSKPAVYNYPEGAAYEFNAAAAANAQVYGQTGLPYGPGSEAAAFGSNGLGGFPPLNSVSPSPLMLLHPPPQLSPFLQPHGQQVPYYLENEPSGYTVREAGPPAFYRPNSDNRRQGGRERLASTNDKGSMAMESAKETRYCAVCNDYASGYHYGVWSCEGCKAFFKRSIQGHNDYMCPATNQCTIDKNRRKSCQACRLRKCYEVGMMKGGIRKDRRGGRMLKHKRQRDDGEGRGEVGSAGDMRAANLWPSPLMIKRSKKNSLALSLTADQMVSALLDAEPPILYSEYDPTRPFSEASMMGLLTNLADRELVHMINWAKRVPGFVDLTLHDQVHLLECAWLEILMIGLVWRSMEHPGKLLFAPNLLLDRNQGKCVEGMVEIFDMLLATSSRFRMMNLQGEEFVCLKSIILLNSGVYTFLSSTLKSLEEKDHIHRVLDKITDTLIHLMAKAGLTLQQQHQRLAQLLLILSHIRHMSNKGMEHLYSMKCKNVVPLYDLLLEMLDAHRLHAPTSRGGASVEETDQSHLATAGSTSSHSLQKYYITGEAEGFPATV
How it was run: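 Estradiol at 0.1 nM (final) stimulates the endogenous ER-alpha of VM7Luc4E2 cells carrying an ERE-driven luciferase; compounds are co-incubated 22 h at 37C and luciferase output quantified by luminescence.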

Measured: Potency

COCCOCCOCCO
not listed: [17] | [18]
inactive: all other assays above

CC1(C)OC(=O)NC1=O
not listed: [18]
inactive: all other assays above

COC(=O)C(C)Oc1ccc(Oc2ncc(C(F)(F)F)cc2Cl)cc1 (stereo not drawn)
not listed: [6] | [17]
inactive: all other assays above

Cc1ccc(C(C)(C)C)c(O)c1
18.9 µM (active) and inactive: [4]
active: [1] 23.8 µM and 21.9 µM | [3] 38.9 µM
inactive and 43.6 µM (active): [9]
not listed: [7] | [14] | [15] | [17]
inactive: all other assays above
